IDE cell activ = activators of human insulin-degrading enzyme in cells; 340,000 compounds, 0.073% hits; AID 493087; activation, % at 5.96 µM; P14735; HEK cells, FAbeta-B cleavage, fluorescence polarization; 0% vehicle, 100% cell-free pure enzyme wells;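 active = activation above the mean of all tested compounds plus 3 SD, set per screening campaign, cut at about 17% in these data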
ANO1 block = inhibitors of mouse TMEM16A calcium-activated chloride channel; Q8BHY3; HEK293 TMEM16A/YFP iodide influx fluorescence, ionomycin; normalized B-score (activity score, 25-100; higher = stronger inhibition) at 10 µM; 310,000 compounds, 1.2% hits; AID 588511;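 active = ratio plate-corrected score three or more library SD toward inhibition, starting fluorescence score within five deviations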;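 note: score derived from kinetic fluorescence span divided by baseline fluorescence per well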
ANO1 activ = activates or potentiates the mouse TMEM16A chloride channel; Q8BHY3; 340,000 compounds, 0.3% hits; B-score at 10 µM; HEK293 TMEM16A/YFP-H148Q/I152L, iodide quench fluorescence; active compounds read low; AID 623877;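 active = fluorescence-ratio B-score plate-corrected deviation score at least 3 library SD below zero, with starting fluorescence score within 5 deviations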;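 note: channel opened by trigger with iodide after compound preincubation; score built on the fluorescence ratio of max minus min over baseline; more negative score means more quench and so TMEM16A activation or potentiation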
IDE cell inh = inhibits human insulin-degrading enzyme in HEK cells. P14735. FAbetaB cleavage, fluorescence polarization. inhibition, % at 5.59 µM. 320,000 compounds, 0.41% hits;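 active = percent inhibition above the average of all tested compounds plus 3 SD, set per screening campaign, cut at about 16% in these data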;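 note: IDE supplied by intact live HEK cells; FP after avidin binding of uncleaved biotin substrate so inhibition keeps polarization high; 0% = DMSO wells and 100% = 60 µM reference IDE inhibitor Ii1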
CHT inh = inhibitors of human choline transporter CHT; Q9GZV3; CHT-expressing cells, membrane potential dye, choline response; active compounds read low; B-score at 10 µM; 310,000 compounds, 0.86% hits;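 active = B-score over 3 SD under the library average, and starting fluorescence ratio not unusually high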;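 note: choline stimulus applied at its EC90 after an EC20 pre-addition; B-score computed on integrated fluorescence ratio after choline addition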
CHT PAM = allosterically activates the human high affinity choline transporter | Q9GZV3 | B-score at 10 µM | 310,000 compounds, 0.49% hits | CHT-expressing cells, membrane potential dye, choline EC20; active compounds read high; LV-AA mutant CHT in HEK293 cells;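 active = initial fluorescence not abnormally high and integrated response B-score, plate-corrected, over 3 SD above library mean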
CHT block conf = human CHT inhibition, confirmatory screen. shares compounds with CHT inh. CHT-expressing cells, choline membrane potential dye; LV-to-AA substituted CHT, HEK293 cells. CHT activity remaining % of control (active compounds read low), % at 10 µM. 2,400 compounds, 70% hits;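 active = choline transporter activity left, mean of duplicates at 10 µM, below buffer-only control mean minus 3 SD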;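 note: depolarization triggered by choline at its EC90 following an EC20 pre-addition; 0% = hemicholinium-3 full block and 100% = buffer-only control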
HEK293 MPD ctr = CHT inhibitor counter-screen hit in parental HEK293 cells | 2,400 compounds, 4% hits | AID 493222 | membrane potential dye, choline response; active = decrease or increase beyond buffer ±3SD | shares compounds with CHT inh | membrane potential ratio readout (active if shifted either direction beyond buffer ±3SD; no single direction) at 10 µM;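 note: parental cells lack the transporter so any hit is non-specific; ratio is peak minus trough fluorescence over baseline after EC90 choline challenge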
* = called active by the depositor; i = inactive; · = no result given. Rows were chosen to be rich in hits. Some 2.7% of all compounds tested hit in one or more screens of this group.

SMILES	IDE cell activ	ANO1 block	ANO1 activ	IDE cell inh	CHT inh	CHT PAM	CHT block conf	HEK293 MPD ctr
Cc1cccc(NC(=O)CN(C)S(=O)(=O)c2ccc(-c3ccc(=O)[nH]n3)s2)c1C	1	i	i	9	-6.3*	i	i	i
c1ccc(CN=C(NCc2ccccc2)NCc2ccccc2)cc1	7	·	i	·	·	·	·	·
O=C(Nc1ccc(S(=O)(=O)N2CCOCC2)cc1)c1ccc([N+](=O)[O-])cc1Cl	0	i	i	9	-7.4*	i	31%*	i
C=C(C)COc1ccc(-c2[nH]ncc2-c2ccc(Br)cc2)c(O)c1	1	i	i	6	-5.5*	i	i	i
Cc1csc(C(C)NC(=O)c2ccc(OC3CCN(CCc4ccccc4)CC3)cc2)n1 (centres undefined)	6	i	i	2	-6.4*	i	30%*	2.6*
COCC(C)N1CCC(Oc2cccc(C(=O)NCCc3ccccc3)c2)CC1 (centres undefined)	8	i	i	-4	-10*	i	14%*	i
COc1ccc([C@H]2[C@H](C(=O)C(C)(C)C)N3N=Cc4ccccc4C3[C@]23N=C(c2ccccc2)OC3=O)cc1 (some centres undefined)	-1	i	i	-1	i	i	·	·
O=C(C[n+]1cc(-c2ccccc2)n2c1CCCCC2)c1ccc(Cl)cc1	-1	i	i	1	i	i	·	·
COc1ccc(C(=O)NCc2ccon2)cc1OC1CCN(C(C)C)CC1	8	i	i	3	-7.3*	i	34%*	i
O=C(Nc1ccccc1)c1cccc(S(=O)(=O)NC2CCCC2)c1	6	i	i	-2	-5.2*	i	36%*	i
COC(=O)C1=CN(Cc2ccccc2)C=C(C(=O)OC)C1c1ccc(O)c(OC)c1	5	i	i	7	i	i	·	·
CCCn1c2ccccc2c2cnn(CC(=O)NCCCN3CCCCC3)c(=O)c21	3	i	i	-1	-9.3*	i	21%*	i
Nn1c(COc2cccc(Br)c2)nnc1SCC(=O)NCC1CCCO1 (centres undefined)	1	·	i	1	·	·	·	·
CCCOC(=O)Cn1cnc2scc(-c3ccc(OC)cc3)c2c1=O	1	i	i	3	i	i	·	·
COc1ccc(NC(=O)/C(=C\c2ccc(F)cc2)NC(=O)c2ccco2)cc1	2	i	i	-5	i	i	·	·
O=C(CCl)Nc1cc(SCC(O)CO)cc([N+](=O)[O-])c1 (centres undefined)	6	·	i	·	·	·	·	·
O=C(NN1C(=O)/C(=C/c2cc([N+](=O)[O-])ccc2O)SC1=S)c1ccccc1O	·	i	·	-3	i	i	·	·
CCc1ccc(-c2nc(CS(=O)CC(=O)NC3CC3)c(C)o2)cc1 (centres undefined)	1	i	i	-15	i	i	·	·
CN(Cc1ccccc1)C(=O)COC(=O)COc1ccc(Cl)cc1	3	·	i	-3	·	·	·	·
CC(Oc1ccc(Cl)cc1)C(=O)NNC(=S)NC(=O)c1ccco1 (centres undefined)	0	i	i	0	-6.5*	i	58%*	i
Cc1nc2ccccc2cc1C(=O)N(C)Cc1ccccc1	-1	i	i	0	i	i	·	·
c1ccc(-c2cn(-c3ccccc3)c3[n+]2CCCS3)cc1	2	i	i	-3	i	i	·	·
Cc1c(NC(=O)CSc2nc3ccccc3c(=O)n2C(C)C)c(=O)n(-c2ccccc2)n1C	2	·	i	3	·	·	·	·
